Reference: PubChem BioAssay (Tox21)
Where “and” joins values, the source holds several entries; their conditions need not be identical. Equal values may be shown once. Inconclusive results are not listed. Entries that show only a call come without a potency. Calls of active or inactive are those of the source. The call rests on the fitted dose curve; in most records, active means well fitted cell-killing curve with a large enough effect in the repeat runs; inconclusive means weak or mixed curves; inactive means no such curve, though single readings can be large or run the other way.

Assay: qHTS assay to identify small molecule agonists of the peroxisome proliferator-activated receptor delta (PPARd) signaling pathway - cell viability counter screen (AID 743211); further: nearly all actives have a fitted effect of over 55% in size
Details: PPARd-bla HEK293H viability, CellTiter-Glo luminescence, 17 h; series mostly up to 62.6 µM
Excerpt: U.S. Tox21 Program National Center for Advancing Translational Sciences [NCATS] NIH Chemical Genomics Center [NCGC] U.S. Environmental Protection Agency [EPA] National Institutes of Environmental Health Sciences [NIEHS] National Toxicology Program [NTP] U.S. Food and Drug Administration [FDA] Tox21 Assay Overview: The peroxisome proliferator-activated receptors (PPARs) are lipid-activated transcription factors of the nuclear receptor superfamily with three distinct subtypes namely PPAR alpha, PPAR delta (PPARd) and PPAR gamma. All these subtypes heterodimerizes with Retinoid X receptor (RXR) and have different physiological functions. […] To identify the compounds that activate PPAR-delta signaling, GeneBLAzer PPAR delta UAS-bla HEK293H cell line (Invitrogen, Carlsbad, CA, USA) containing a beta-lactamase reporter gene under the control of an Upstream Activator Sequence (UAS) was used to screen the Tox21 compound library. The cytotoxicity of the Tox21 compound library against the PPARd-bla cell line was tested in parallel by measuring the cell viability using CellTiter-Glo assay (Promega, Madison, WI) in the same wells.
Tox21 Assay Protocol Summary: PPARd-bla cells were dispensed at 3000 cells/6uL/well in 1536-well black wall/clear bottom plates using a Multidrop Combi (Thermo Fisher Scientific, Waltham, MA) dispenser. After the assay plates were incubated at 37 C and 5% CO2 for 5 h, 23 nL of compounds dissolved in DMSO, positive controls or DMSO only was transferred to the assay plate by a Pintool station (Kalypsys, San Diego, CA). The assay plates were incubated at 37C for 17 h. After 1 uL of LiveBLAzerTM B/G FRET substrate was added using a Bioraptr Flying Reagent Dispenser (FRD) workstation (Beckman Coulter, Indianapolis, IN, USA), the plates were incubated at room temperature for 2 h, and fluorescence intensity was measured by an Envision plate reader (PerkinElmer, Shelton, CT). For cell viability readout that measures cytotoxicity, 3 ul/well of CellTiter-Glo reagent was added into the assay plates using a Bioraptr FRD. After 30 min incubation at room temperature, the luminescence intensity in the plates was measured using a ViewLux plate reader (PerkinElmer).
Potency means the concentration at half of the fitted maximal effect.

**Q.** Which Potency does the source give for `NC(=O)c1nc(-c2cccc(-c3cc(F)ccc3OCC(F)(F)C(F)(F)F)c2)n[nH]1` here?
**A.** The Potency was 49 µM (active).

**Q.** Which Potency does the source give for `CCN(CC)c1ccc(N)cc1` here?
**A.** The Potency was 44.8 µM (active).

**Q.** For `C(=C/c1ccccc1)/c1ccccc1`, which Potency is on record?
**A.** Its Potency is “inactive”.

**Q.** For `Cc1cccc(Br)c1`, which Potency is on record?
**A.** Its Potency is “inactive”.

**Q.** For `COC(=O)NCCC[Si](OC)(OC)OC`, which Potency is on record?
**A.** Its Potency is “inactive”.

**Q.** Which Potency does the source give for `CNC(=S)NN` here?
**A.** Its Potency is 12.3 µM (active).

**Q.** With `CN(C)CCCN1c2ccccc2Sc2ccc(C(F)(F)F)cc21` as the compound, how does the Potency read?
**A.** Its Potency is 29.8 µM (active).

**Q.** Which Potency does the source give for `CCN=C1C=CC(=C(c2ccc(N(CC)CC)cc2)c2ccc(N(CC)CC)cc2)c2ccccc21` here?
**A.** Its Potency is 3.87 µM (active).

**Q.** For `Oc1ccc(-c2ccc(O)cc2)cc1`, which Potency is on record?
**A.** The Potency was “inactive”.

**Q.** Which Potency does the source give for `CCCSS/C(CCO)=C(\C)N(C=O)Cc1cnc(C)nc1N` here?
**A.** The Potency was “inactive”.

**Q.** For `COCC(=O)O[C@]1(CCN(C)CCCc2nc3ccccc3[nH]2)CCc2cc(F)ccc2[C@@H]1C(C)C`, which Potency is on record?
**A.** Its Potency is 11.9 µM (active).

**Q.** For `CCCCCCCCCCCCCC[n+]1ccccc1`, which Potency is on record?
**A.** Its Potency is 24.5 µM (active).

**Q.** Which Potency does the source give for `CCCCCCOc1cc(C)c(O)c(C)c1C` here?
**A.** Its Potency is “inactive”.

**Q.** With `Nc1ccc2cc3ccc(N)cc3nc2c1` as the compound, how does the Potency read?
**A.** Its Potency is “inactive”.

**Q.** For `Cc1cc(Nc2ccc(O)cc2)ccc1N`, which Potency is on record?
**A.** The Potency was “inactive”.

**Q.** For `CC1=C(/C=C/C(C)=C/C=C/C(C)=C/C(=O)Nc2ccc(O)cc2)C(C)(C)CCC1`, which Potency is on record?
**A.** Its Potency is 3.56 µM (active) and 4.73 µM (active).

**Q.** Which Potency does the source give for `CC1(C)C(=O)N(Br)C(=O)N1Br` here?
**A.** Its Potency is “inactive”.

**Q.** Which Potency does the source give for `CCCCOc1ccc(C(=O)CCN2CCCCC2)cc1` here?
**A.** The Potency was 11.9 µM (active).

**Q.** Which Potency does the source give for `C=CC(=O)OCC(O)COc1ccccc1` (stereo not given) here?
**A.** Its Potency is 49 µM (active).

**Q.** For `CCCOc1sc(C(=O)N2CCC(c3cc(CN)ccc3F)CC2)c(C)c1Br`, which Potency is on record?
**A.** The Potency was 15.9 µM (active).

**Q.** For `O=C(c1ccccc1)c1cc(Cl)ccc1O`, which Potency is on record?
**A.** The Potency was “inactive”.

**Q.** For `O=Cc1ccc(F)cc1`, which Potency is on record?
**A.** The Potency was “inactive”.

**Q.** For `CN(C)CCCN1c2ccccc2CCc2ccccc21`, which Potency is on record?
**A.** The Potency was 30.9 µM (active).

**Q.** With `CSc1c(Cl)c(Cl)c(Cl)c(Cl)c1Cl` as the compound, how does the Potency read?
**A.** Its Potency is 54.6 µM (active).

**Q.** For `Cn1cnc2ncnc(N)c21`, which Potency is on record?
**A.** Its Potency is “inactive”.

**Q.** With `CCc1cccc(C)c1` as the compound, how does the Potency read?
**A.** The Potency was “inactive”.

**Q.** With `Nc1cc(Cl)c([N+](=O)[O-])cc1O` as the compound, how does the Potency read?
**A.** Its Potency is “inactive”.

**Q.** With `O=C1NC2CCCCN2C12CCN(CCCN1c3ccccc3CCc3ccc(Cl)cc31)CC2` (stereo not given) as the compound, how does the Potency read?
**A.** Its Potency is 29.8 µM (active).

**Q.** For `SCCCCCCCCS`, which Potency is on record?
**A.** Its Potency is “inactive”.

**Q.** For `S=C(SSSSSSC(=S)N1CCCCC1)N1CCCCC1`, which Potency is on record?
**A.** Its Potency is 0.108 µM (active).

**Q.** Which Potency does the source give for `O=C(O)Cc1ccc(OCCNC[C@H](O)c2ccccc2)cc1` here?
**A.** The Potency was “inactive”.

**Q.** For `CCOC(=O)[C@@](C)(N)Cc1ccc(O)c(O)c1`, which Potency is on record?
**A.** The Potency was “inactive”.

**Q.** Which Potency does the source give for `C=CC(=O)OCCC#N` here?
**A.** Its Potency is “inactive”.

**Q.** With `C[C@]12CC[C@H]3C(=CCc4cc(O)ccc43)[C@@H]1CCC2=O` as the compound, how does the Potency read?
**A.** The Potency was “inactive”.

**Q.** With `C[Si](C)(C)Cl` as the compound, how does the Potency read?
**A.** The Potency was “inactive”.

**Q.** Which Potency does the source give for `CCCCCCCC/C=C/CCCOC(C)=O` here?
**A.** Its Potency is “inactive”.

**Q.** Which Potency does the source give for `COC(=O)CC(C)CCC=C(C)C` (stereo not given) here?
**A.** Its Potency is “inactive”.

**Q.** With `C=CC(=O)OCCOCC(CC)(COCCOC(=O)C=C)COCCOC(=O)C=C` as the compound, how does the Potency read?
**A.** Its Potency is 51 µM (active).

**Q.** For `CC(C)(C)c1cc(/C=C2\SC(=N)NC2=O)cc(C(C)(C)C)c1O`, which Potency is on record?
**A.** Its Potency is 21.9 µM (active).

**Q.** For `c1ccc(Nc2cccc3ccccc23)cc1`, which Potency is on record?
**A.** The Potency was “inactive”.
